The results in this text go back to PubChem BioAssay (EPA / NIEHS).

Several values for one entry are separate records, joined by “and”; a condition that tells them apart may be missing. Identical values can stand only once. Results filed as inconclusive are left out. More than one record can exist for a structure, and the calls need not agree. Activity calls are given as the source filed them. Rule for the calls, unless noted: active = hit-call score of the fitted dose curve at least 0.9, where 1 is the maximum; inactive = score below 0.9.

Experiment [1] can be described thus: CCTE_Harrill_HTTr_CellCount_MCF7: CCTE's Cell Proliferation Assessment for the High-Throughput Transcriptomics (HTTr) Platform, Harrill Lab (AID 2284012; active = hit-call score of the fitted dose curve at least 0.9, where 1 is the maximum;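 note: cells exposed to compound for six hours; intended direction is loss of nuclei count meaning fewer cells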). Put shortly: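 Cell count served as viability reporter: loss of Hoechst-stained nuclei, counted by high content imaging, marks decreased growth or survival. Exposure was 6 h in MCF-7 cells across eight concentrations, with DMSO as baseline.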

A short description of experiment [2]: CCTE_Shafer_MEA_acute_burst_number: CCTE's Neural Acute Assay for Single-Electrode Bursts, Shafer Lab (AID 2284013). A digest of the protocol: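 Burst totals were derived with adaptive spike detection (8x rms threshold) on filtered signals from rat cortical cultures; change relative to pre-treatment baseline after 40-min compound exposure (0.03-40 uM) was fitted in the negative direction against DMSO.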

Experiment [3] can be described thus: CCTE_Shafer_MEA_acute_burst_duration_mean: CCTE's Neural Acute Assay for Mean Burst Duration, Shafer Lab (AID 2284014).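 Note: hits are decreases in mean burst duration relative to DMSO controls.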 A digest of the protocol:
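Acute exposure of mature rat cortical networks (DIV 13 or 15) grown on microelectrode arrays to 0.03-40 uM compound. Mean burst duration compared with the 40-min pre-dose baseline over a 40-min post-dose recording at 37 C.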

A short description of experiment [4]: CCTE_Shafer_MEA_acute_per_burst_spike_number_mean: CCTE's Neural Acute Assay for Average Number of Spikes Per Burst, Shafer Lab (AID 2284015).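 Note: hits are decreases in mean spikes per burst versus baseline.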 A digest of the protocol: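 Primary rat cortical neurons on 48-well MEA plates, treated on DIV 13 or 15 at 0.03-40 uM. Spontaneous activity recorded 40 min before and 40 min after compound at 37 C; percent change in mean spikes per single-electrode burst per well, fitted in the loss direction versus DMSO.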

The nature of experiment [5]: CCTE_Shafer_MEA_acute_interburst_interval_mean: CCTE's Neural Acute Assay for Mean Interburst Interval, Shafer Lab (AID 2284016).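 Note: percent change of mean interburst interval versus each well's own pre-dose baseline; curves fitted for decrease in interburst interval relative to DMSO.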 Put shortly: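 Primary rat cortical neurons on 16-electrode MEA wells were recorded 40 min at baseline on DIV 13 or 15, then 40 min after compound (0.03-40 uM), at 37 C. Value is percent change in mean interburst interval per well, DMSO as negative control.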

Experiment [6] is described as follows: CCTE_Shafer_MEA_acute_burst_percentage_mean: CCTE's Neural Acute Assay for Percentage of Spikes in a Burst, Shafer Lab (AID 2284017).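 Note: curve fitted for loss of signal so potency reflects decreased burst percentage.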 Put shortly:
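Primary rat cortical neurons on 16-electrode MEA wells; 40 min baseline recorded at DIV 13 or 15, then 40 min after compound (0.03-40 uM) at 37 C. Well-mean fraction of spikes in single-electrode bursts; percent change from baseline, DMSO as negative control.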

Experiment [7] is described as follows: CCTE_Shafer_MEA_acute_burst_percentage_std: CCTE's Neural Acute Assay for Standard Deviation of Burst Percentage, Shafer Lab (AID 2284018).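 Note: fitted in the negative direction so actives lower burst percentage SD.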 Put shortly:
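Primary rat cortical neurons on 16-electrode MEA wells were recorded 40 min at baseline (DIV 13 or 15), then 40 min after compound (0.03-40 uM), at 37 C. Well value is SD across electrodes of spikes-in-bursts/total spikes; endpoint is percent change, DMSO-referenced.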

The nature of experiment [8]: CCTE_Shafer_MEA_acute_per_network_burst_spike_number_mean: CCTE's Neural Acute Assay for Average Number of Spikes in a Network Burst, Shafer Lab (AID 2284019).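 For AC50: curve fitted for loss of signal so actives reduce spikes per network burst.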 A digest of the protocol: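 Acute exposure of rat primary cortical networks (DIV 13/15) on MEAs; adaptive spike detection at 8x rms noise, 37 C. Percent change in spikes per network burst after 40 min with compound (0.03-40 uM), negative direction vs DMSO.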

Experiment [9] can be described thus: CCTE_Shafer_MEA_acute_per_network_burst_spike_number_std: CCTE's Neural Acute Assay for Standard Deviation of Number of Spikes in a Network Burst, Shafer Lab (AID 2284020).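 Note: fitted for decrease in spike-number SD versus DMSO so actives lower it.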 A digest of the protocol: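 Acute MEA exposure, rat cortical neurons, 0.03-40 uM. Per-well % change versus own baseline; DMSO as negative control.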
The nature of experiment [10]: CCTE_Shafer_MEA_acute_per_network_burst_electrodes_number_mean: CCTE's Neural Acute Assay for Mean Number of Electrodes in a Network Burst, Shafer Lab (AID 2284021).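 Note: curves fitted for decreases only so hits reduce electrodes per burst.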 A digest of the protocol: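 Rat primary cortical neurons on 48-well MEAs, DIV 13 or 15, were treated at 0.03-40 uM. Spikes were detected at 8x rms noise and recorded at 37 C. The mean electrodes per network burst in a 40 min exposure recording was expressed as percent change from a 40 min baseline.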

A short description of experiment [11]: CCTE_Shafer_MEA_acute_network_burst_percentage: CCTE's Neural Acute Assay for Percentage of Network Bursts, Shafer Lab (AID 2284022).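 Note: curves fitted for loss so actives lower network burst percentage.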 Put shortly: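 Rat primary cortical neuron networks on 48-well MEA plates, DIV 13 or 15, treated acutely with compound (0.03-40 uM, at least three wells). Percent of spikes within network bursts compared between 40-min recordings before and during exposure at 37 C, expressed as percent change.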

Experiment [12] in a line: CCTE_Shafer_MEA_acute_cross_correlation_area: CCTE's Neural Acute Assay for Area of Cross Correlation, Shafer Lab (AID 2284024).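 Note: curves fitted for loss of cross-correlation area so actives lower synchrony.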 Put shortly: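 Rat primary cortical neurons on 48-well MEA, DIV 13 or 15; compounds 0.03-40 uM. Baseline and post-exposure 40 min recordings at 37 C; percent change in area under pooled inter-electrode cross-correlation near zero lag, relative to DMSO.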

The nature of experiment [13]: CCTE_Shafer_MEA_acute_cross_correlation_HWHM: CCTE's Neural Acute Assay for Cross Correlation at Half Width at Half Maximum, Shafer Lab (AID 2284026).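 For outcome: spontaneous network firing of rat primary cortical neurons on multiwell microelectrode arrays.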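 Note: hits are a decrease in cross-correlogram half width relative to DMSO.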 Put shortly: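 Rat primary cortical neurons on 48-well MEA plates; 40-min baseline and 40-min post-exposure recordings at 37 C on DIV 13 or 15, compounds 0.03-40 uM. Spikes detected at 8x rms noise; percent change in cross-correlogram HWHM per well vs baseline.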

A short description of experiment [14]: CCTE_Shafer_MEA_dev_firing_rate_mean: CCTE's Neural Network Formation Assay for Mean Firing Rate, Shafer Lab (AID 2284031).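 For AC50: curve fitted for loss of firing so AC50 reflects decreased mean firing rate.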 A digest of the protocol:
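Steps: seed rat cortical cells (1.5 x 10^5/well) with laminin on PEI-coated MEA; dose day 0; record DIV 5/7/9/12, full media and compound exchange after DIV 5 and 9 recordings; compute well-mean firing rate AUC.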

Experiment [15] is described as follows: CCTE_Shafer_MEA_dev_per_burst_spike_percent: CCTE's Neural Network Formation Assay for Percent of Spikes in a Burst, Shafer Lab (AID 2284032).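 For AC50: fitted as a decrease in burst spike percentage below DMSO baseline.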 Put shortly:
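Value is trapezoidal AUC over recordings on days 5, 7, 9 and 12 of the well-mean fraction of spikes falling in single-electrode bursts; rat cortical cultures exposed continuously from plating, treatment renewed DIV 5 and 9, fitted downward against DMSO.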

Experiment [16] concerns the target Estrogen receptor (Homo sapiens) (UniProt P03372). Briefly: CCTE_Deisenroth_AIME_384WELL_LUC_Active: CCTE's 384-well Estrogen Receptor Transactivation Assay with AIME metabolic competence (ERTA luciferase; metabolism positive), Deisenroth Lab (AID 2284030; active = hit-call score of the fitted dose curve at least 0.9, where 1 is the maximum). Put shortly:
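Chemicals (10-point, 0.002-200 uM) were first incubated 2 hours with alginate-immobilized induced male Sprague Dawley rat liver S9. The conditioned medium was then applied to VM7Luc4E2 cells for 24 hours, with ER luciferase induction read by luminescence relative to 17beta-estradiol.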

Experiment [17] has the same target. Briefly: CCTE_Deisenroth_AIME_96WELL_LUC_Active: CCTE's 96-well Estrogen Receptor Transactivation Assay with AIME metabolic competence (ERTA luciferase; metabolism positive), Deisenroth Lab (AID 2284023; active = hit-call score of the fitted dose curve at least 0.9, where 1 is the maximum). Put shortly: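 Metabolism-positive mode: induced rat hepatic S9 in alginate microspheres conditions test solutions (0.002 - 200 uM, 10 points) for 2 hours. VM7Luc4E2 ER luciferase reporter cells then exposed 24 h; positive-direction fit against 17beta-estradiol, n=4 typical.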

The target is the same in experiment [18]. Briefly: CCTE_Deisenroth_AIME_96WELL_LUC_Inactive: CCTE's 96-well Estrogen Receptor Transactivation Assay without AIME metabolic competence (ERTA luciferase; metabolism negative), Deisenroth Lab (AID 2284025; active = hit-call score of the fitted dose curve at least 0.9, where 1 is the maximum). Put shortly:
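Metabolism-negative arm: chemicals (0.002–200 uM, 10 points) incubated 2 h with alginate-water microspheres, then medium moved onto VM7Luc4E2 cells for 24 h luciferase read-out. Positive direction vs 17beta-estradiol; n≥4 experiments.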

A short description of experiment [19]: CCTE_Deisenroth_AIME_96WELL_CTox_Active: Cytotoxicity Assessment (CTOX) in CCTE's 96-well Estrogen Receptor Transactivation Assay with AIME metabolic competence (metabolism positive), Deisenroth Lab (AID 2284028; active = hit-call score of the fitted dose curve at least 0.9, where 1 is the maximum). A digest of the protocol:
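Cytotoxicity in VM7Luc4E2 breast cells after 24 h exposure to medium from a 2 h metabolic pre-incubation with induced rat hepatic S9 in alginate microspheres; fluorescent live-cell protease readout, 10-point series 0.002–200 uM, n=4.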

Experiment [20] is described as follows: CCTE_Deisenroth_AIME_96WELL_CTox_Inactive: Cytotoxicity Assessment (CTOX) in CCTE's 96-well Estrogen Receptor Transactivation Assay without AIME metabolic competence (metabolism negative), Deisenroth Lab (AID 2284029; active = hit-call score of the fitted dose curve at least 0.9, where 1 is the maximum). A digest of the protocol:
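Metabolism-negative mode: alginate-water lids without rat S9, 2 h pre-incubation of 10-point series (0.002 - 200 uM). Conditioned medium on VM7Luc4E2 cells 24 h; loss of fluorescent live-cell protease signal marks cytotoxicity.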

Sequence of Estrogen receptor (Homo sapiens) (P03372 whole entry, looked up): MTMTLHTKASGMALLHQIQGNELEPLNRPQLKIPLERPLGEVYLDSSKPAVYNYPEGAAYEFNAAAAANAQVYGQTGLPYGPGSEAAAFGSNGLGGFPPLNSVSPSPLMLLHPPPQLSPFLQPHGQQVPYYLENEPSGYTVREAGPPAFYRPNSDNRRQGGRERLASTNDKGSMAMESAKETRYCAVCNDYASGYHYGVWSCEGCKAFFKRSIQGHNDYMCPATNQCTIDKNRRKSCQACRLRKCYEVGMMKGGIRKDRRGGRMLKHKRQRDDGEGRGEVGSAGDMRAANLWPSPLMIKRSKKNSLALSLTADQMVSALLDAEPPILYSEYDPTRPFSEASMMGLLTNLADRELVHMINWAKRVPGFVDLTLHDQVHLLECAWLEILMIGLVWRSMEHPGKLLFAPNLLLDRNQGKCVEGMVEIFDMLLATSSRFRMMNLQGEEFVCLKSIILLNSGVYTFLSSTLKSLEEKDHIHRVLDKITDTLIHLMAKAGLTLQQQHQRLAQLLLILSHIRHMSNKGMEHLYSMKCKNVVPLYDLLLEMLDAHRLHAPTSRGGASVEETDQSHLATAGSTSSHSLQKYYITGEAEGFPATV

Consider `CO/C=C(/C(=O)OC)c1ccccc1Oc1cc(Oc2ccccc2C#N)ncn1`, for which the compound was classed as inactive in experiment [1], in [2], in experiment [3], in experiment [4], in [7] and in experiment [8]. Moreover, the compound was called inactive in experiment [9], in experiment [12] and in experiment [13]. The AC50 was 11.1 µM (active) in experiment [5]; 10.2 µM (active) in experiment [6]; 7.21 µM (active) in [10]; 11.1 µM (active) in [11]; 925 nM (active) and 1.71 µM (active) in [14]; 1.64 µM (active) and 1.26 µM (active) in [15].

Take `Cc1c(F)c(F)c(COC(=O)C2C(/C=C(\Cl)C(F)(F)F)C2(C)C)c(F)c1F` (stereo not drawn): the compound was called inactive in experiment [1], in experiment [3], in experiment [5], in experiment [7] and in [16]. In addition, the AC50 in [2] is 0.226 µM (active); in experiment [4] it was 1.76 µM (active); in experiment [6] it was 0.24 µM (active); in experiment [8] it was 32.6 nM (active); in [9], 0.0979 µM (active); in experiment [10], 0.145 µM (active). In addition, the AC50 was 0.567 µM (active) in [11]; 0.0953 µM (active) in [12]; 28.1 µM (active) in experiment [13]; 598 nM (active) in experiment [14]; 1.83 µM (active) in [15].

As for `N#Cc1nn(-c2c(Cl)cc(C(F)(F)F)cc2Cl)c(N)c1S(=O)C(F)(F)F` (stereo not drawn), the compound was called inactive in experiment [1], in experiment [2], in experiment [3], in experiment [4], in [5] and in [9]. The outcome in experiment [11], in experiment [12], in experiment [14] and in [15] was inactive. Further, the AC50 in experiment [4] is 1.87 µM (active); in [5], 8.32 µM (active); in experiment [6], 33.4 µM (active) and 24.2 µM (active); in experiment [7], 36.5 µM (active) and 3.5 µM (active); in experiment [8], 1.59 µM (active) and 666 nM (active); in experiment [10], 1.36 µM (active) and 1.28 µM (active). Moreover, the AC50 in experiment [13] is 13.3 µM (active) and 24.6 µM (active).

For `CCNc1nc(Cl)nc(NCC)n1`, in [1], the call was inactive.

Turning to `CCOP(=S)(OCC)SCn1c(=O)oc2cc(Cl)ccc21`, the compound was classed as inactive in [1], in experiment [2], in experiment [4], in experiment [7], in experiment [8] and in experiment [9]. The result in [12] and in experiment [13] was inactive. The AC50 is 20 µM (active) in experiment [3]; 30.2 µM (active) in experiment [5]; 32.3 µM (active) in experiment [6]; 20 µM (active) in [10]; 29 µM (active) in experiment [11].

For `COC(=O)C(C)Oc1ccc(Oc2ccc(Cl)cc2Cl)cc1` (stereo not drawn), the result in experiment [1], in experiment [2], in experiment [3], in experiment [4], in experiment [5] and in experiment [7] was inactive. Further, the outcome in experiment [8], in experiment [9], in experiment [10] and in [12] was inactive. For the same compound, the AC50 was 20 µM (active) in experiment [6], 25.7 µM (active) in experiment [11] and 11.7 µM (active) in experiment [13].

For `O=C(Nc1ccccc1)Nc1ccnc(Cl)c1`, in [1], the compound was called inactive.

Regarding `CCNc1nc(Cl)nc(NC(C)C)n1`, the outcome in experiment [1], in [2], in experiment [3], in [4], in experiment [5] and in [7] was inactive. Further, the compound was classed as inactive in [8], in [9], in [10], in experiment [11], in [17] and in [12]. In addition, the compound was classed as inactive in [18], in experiment [14] and in experiment [15]. Also, the results for the AC50 in experiment [6] and in experiment [13] were 13.9 µM (active) and 11.8 µM (active), respectively.

With `COc1ccc(C(c2ccc(OC)cc2)C(Cl)(Cl)Cl)cc1`, the compound was classed as inactive in [1], in [2], in experiment [3], in experiment [4], in [5] and in experiment [7]. Moreover, the compound was called inactive in experiment [8], in experiment [9], in [12], in experiment [13] and in experiment [14]. The AC50 was 19.9 µM (active) in [6]; 6.83 µM (active) in [10]; 19.9 µM (active) in experiment [11]; 1.1 µM (active) in experiment [17]; 3.77 µM (active) in experiment [18]; 102 µM (active) in experiment [19]. The AC50 is 72.4 µM (active) in experiment [20] and 4.51 µM (active) in [15].

With `COC(=O)C=C(C)OP(=O)(OC)OC`, the compound was classed as inactive in experiment [1].

One may read the AC50 as the concentration at which the activity in the assay is half-maximal.
